Results from ChEMBL document CHEMBL4513216, “Probing the Open Global Health Chemical Diversity Library for Multistage-Active Starting Points for Next-Generation Antimalarials” (ACS Infect Dis, 2020).
About 8,600 (12%) of roughly 69,000 compounds showed an effect of 50% or more. Only a selection was taken, and strong results are over-represented in it overall.

What follows are compounds tested on Plasmodium berghei (assay: Screen against P. berghei liver stage (PbLuc), transformed with Luciferase, at 10uM). Conditions: tested at 10 uM.
Type: functional, HepG2

| SMILES | INHIBITION [%] |
| --- | --- |
| O=C(NCC(c1cccs1)N1CCOCC1)c1ccc(F)cc1Cl (centres undefined) | -14.5 |
| Cc1cc(CN2CC[C@H]3[C@H]2CCN3CC(=O)N(C)C)oc1C | 38.3 |
| COC1CCN(CC(=O)NCc2ccc(OCC(N)=O)cc2)CC1 | 2.45 |
| COC[C@]1(O)CCN(c2cc(N3CCOCC3)ncn2)CC1(C)C | 32.3 |
| CC(C)CCN1CCC2(CC1)NCc1ccccc1NC2=O | 25.9 |
| Nc1cc(N2CCOCC(Cc3ccc4[nH]ccc4c3)C2)ncn1 (centres undefined) | 66.5 |
| COc1ccc(C(C(=O)O)N(C)Cc2c(C)nn(C)c2C)c(C)c1 (centres undefined) | 26.9 |
| Cc1cccc(COc2ccc(C(C)NS(N)(=O)=O)cc2)c1 (centres undefined) | 9.16 |
| COc1ncc(NC(=O)Nc2cc(C)ccc2OC)cn1 | 42.6 |
| COCCn1nc(C(=O)N(C)Cc2cnn(C)c2)ccc1=O | 36.3 |
| CN(C)C(=O)CCS(=O)(=O)Cc1coc(-c2ccc(F)cc2)n1 | -23.4 |
| CNC(=O)[C@@H](C1CC1)N1CCC[C@H]1C(=O)NCC(C)C | -19.6 |
| CCOC(=O)N1CCN(c2nc(NC)c3ccccc3n2)CC1 | 45 |
| CCn1c(C)cc(C(=O)N2C[C@@H](C(=O)O)[C@H](c3ccccc3)C2)c1C | 35.8 |
| COc1cc(N(C)CCCn2nc(C)cc2C)ncn1 | 14.3 |
| Cc1noc(-c2ccnc(Oc3ccc(CN4CCCC4)cc3F)c2)n1 | 87.4 |
| CN(Cc1cc(C[C@@H]2C[C@H](N)C2(C)C)no1)c1ccccc1 | 54.3 |
| Cc1ccoc1C1=NNC(=CN2CCn3c(nnc3C3CC3)C2)O1 | 5.97 |
| COCCN1C(=O)[C@@H]2CC[C@H]1CN(S(=O)(=O)c1ccc(OC)cc1)C2 | 1.56 |
| Cc1ccc(N2CCCC(Nc3nn4cc(C)nc4s3)C2)nn1 (centres undefined) | -17.7 |
| COCc1nc(C(=O)N2CCCC(n3ccnc3C)C2)cs1 (centres undefined) | -23.9 |
| CCC(c1ccc(F)cc1F)S(=O)(=O)CCO (centres undefined) | 23.8 |
| COCCc1noc(CN2CCCC2Cn2nc(C)nc2C)n1 (centres undefined) | 64.8 |

| SMILES | INHIBITION [%] |
| --- | --- |
| CN(C)C(=O)N1CC2(CCNCC2)c2cc(Cl)ccc21 | 83.5 |
| CNC1CCN(C2CCN(c3ccc(-c4ccco4)cc3)CC2)CC1 | 49 |
| CC(C)C1CCCN1CCCc1nc(-c2cccs2)no1 (centres undefined) | -4.94 |
| COCCN1CC[C@@H](OC)[C@@H]1Cc1ccccc1 | -34.7 |
| O=C(Nc1ccc(-c2csnn2)cc1)N1CC[C@H](O)C1 | -73.4 |
| Cc1cc(NC(=O)NCCO)nn1-c1ccc(Cl)cc1Cl | 60.5 |
| CN(CCNC(=O)c1cnc(-c2ccccc2)nc1)S(C)(=O)=O | 57.1 |
| CCC(C)(C)N(C)CCOc1cccc(S(C)(=O)=O)c1 | 23.2 |
| Cc1cnn(CC2CN(Cc3nccn3CC(F)(F)F)CCO2)c1 (centres undefined) | 29.7 |
| COc1ccc2nc(C)c(C(=O)NCCN3CCS(=O)(=O)CC3)cc2c1 | 46.9 |
| CC(C)C(=O)N1CCC(c2nc3c([nH]2)CCCNC3=O)CC1 | 25.9 |
| CN(C(=O)NCc1ccsc1)C1CCN(c2ccccc2)C1=O (centres undefined) | -10.2 |
| Cc1ncsc1C(=O)Nc1cccc(OCC(F)F)n1 | 17.4 |
| Cc1noc(NC(=O)c2ccc(C)c(F)c2)n1 | 59 |
| COCC(=O)N1CC(c2csc(NC(C)=O)n2)C1 | 2.71 |
| CCC(Nc1nc(CCN)nc2ccccc12)c1cccs1 (centres undefined) | 51.1 |
| FC(F)(F)C1CN(Cc2cccc(-c3ccccn3)c2)CCO1 (centres undefined) | 4.93 |
| CC1(C(=O)N2CCOCC2)CN(Cc2c[nH]cn2)CCO1 (centres undefined) | 39.7 |
| CC1(C)CC(CN2CCC3(CCC(=O)N(C4CCC4)C3)CC2)CCO1 (centres undefined) | 6.27 |
| CN(CCNC(=O)N1CCCC1)C(=O)OC(C)(C)C | -30.5 |
| c1cc(CN2CCC[C@@H](Cn3nnc(-c4cnccn4)n3)C2)ccn1 | 18.285 |
| N#Cc1c(Cl)nsc1NCc1cccnc1OCC(F)(F)F | 88.5 |
| CC(=O)NCC(=O)N1Cc2c(-c3cccc(C)c3)nc(N)nc2C1C (centres undefined) | 34 |

| SMILES | INHIBITION [%] |
| --- | --- |
| Cc1noc(CN2CCN(CCO)CC2)n1 | -14.9 |
| Cc1nc(C2CCN(C(C)C)CC2)sc1Br | 30.4 |
| COC1CCCN(Cc2cc(O)c3cc(C)cc(C)c3n2)C1 (centres undefined) | 61.2 |
| Cc1ccc(N2CC3(COCCN(Cc4cccnc4)C3)OCC2=O)s1 (centres undefined) | 39.2 |
| Cn1ncc(CN2CCc3onc(-c4cccc(F)c4)c3C2)c1C1CC1 | 41.5 |
| CN(C)S(=O)(=O)NCC1OCCc2cn(CC3CCOCC3)nc21 (centres undefined) | 20.1 |
| CC(Nc1nc2c(cnn2C)c(=O)[nH]1)c1ccc2c(c1)CCCC2 (centres undefined) | 51 |
| Cc1cc(C)c(-n2cc(CCO)cn2)cc1C | -50.3 |
| CN(C)C[C@H]1C[C@@H]2CN(C(=O)c3ccco3)C[C@@H]2O1 | 42.3 |
| CC(C)c1csc(C(=O)N2CCCC(Cn3cc(CO)nn3)C2)n1 (centres undefined) | 40.3 |
| CCc1nc(CN(C)Cc2nnc(-c3cccs3)o2)cs1 | 7.81 |
| CC(C)CN(Cc1ccc(-n2cncn2)cc1)Cc1ccccn1 | 34.9 |
| Cc1nc(CN2CCCC(c3nccs3)C2)cs1 (centres undefined) | 24.05 |
| O=C(Cc1ccc(F)cc1)NCCNS(=O)(=O)C1CCCC1 | 54.9 |
| CCC(C(=O)N(C)Cc1cc(C2CC2)[nH]n1)n1cccn1 (centres undefined) | -33.5 |
| CC(CNC(=O)N1CCN(Cc2ccon2)CC1)N(C)C1CC1 (centres undefined) | 4.62 |
| CS(=O)(=O)N1CC2(CCN(C(=O)c3csnn3)CC2)c2ccccc21 | 13.7 |
| Cn1nc(C(=O)N2CC(Oc3nc4c(Cl)cccc4s3)C2)ccc1=O | 29.6 |
| Cc1nnc(NCc2cccnc2OCC(F)(F)F)c(C#N)c1C | -0.18 |
| N#Cc1ccccc1OCCN1CCCC1Cn1cncn1 (centres undefined) | 48.1 |
| CCOCC(=O)N1C[C@@H](O)[C@H](N2CCN(c3ccccc3)CC2)C1 | -3.25 |
| COc1ccc(CCNC(=O)C2CCC(Cn3cnnn3)CC2)cc1 (centres undefined) | 22.9 |
| Cc1nc(CN(Cc2cccs2)C2CCS(=O)(=O)C2)oc1C (centres undefined) | 19.5 |
